Screening data (PubChem)
KCNQ2 pot: potentiators of rat KCNQ2 potassium channel | O88943 | CHO-K1 KCNQ2, FluxOR thallium flux fluorescence; stronger effect = higher value | B-score at 10 µM | hit rate 0.54% among 310,000;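 active means fluorescence ratio B-score at least 3 SD of library B-scores, with initial fluorescence B-score within 3 of them, cut at about 5.3 in these data; same plate scores as AID 2156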;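 further: B-score of peak minus minimum over baseline fluorescence ratio after K+ and Tl+ stimulus; positive B-score means potentiation of KCNQ2 with more thallium influx and brighter signal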
Target sequence (O88943 whole entry, looked up): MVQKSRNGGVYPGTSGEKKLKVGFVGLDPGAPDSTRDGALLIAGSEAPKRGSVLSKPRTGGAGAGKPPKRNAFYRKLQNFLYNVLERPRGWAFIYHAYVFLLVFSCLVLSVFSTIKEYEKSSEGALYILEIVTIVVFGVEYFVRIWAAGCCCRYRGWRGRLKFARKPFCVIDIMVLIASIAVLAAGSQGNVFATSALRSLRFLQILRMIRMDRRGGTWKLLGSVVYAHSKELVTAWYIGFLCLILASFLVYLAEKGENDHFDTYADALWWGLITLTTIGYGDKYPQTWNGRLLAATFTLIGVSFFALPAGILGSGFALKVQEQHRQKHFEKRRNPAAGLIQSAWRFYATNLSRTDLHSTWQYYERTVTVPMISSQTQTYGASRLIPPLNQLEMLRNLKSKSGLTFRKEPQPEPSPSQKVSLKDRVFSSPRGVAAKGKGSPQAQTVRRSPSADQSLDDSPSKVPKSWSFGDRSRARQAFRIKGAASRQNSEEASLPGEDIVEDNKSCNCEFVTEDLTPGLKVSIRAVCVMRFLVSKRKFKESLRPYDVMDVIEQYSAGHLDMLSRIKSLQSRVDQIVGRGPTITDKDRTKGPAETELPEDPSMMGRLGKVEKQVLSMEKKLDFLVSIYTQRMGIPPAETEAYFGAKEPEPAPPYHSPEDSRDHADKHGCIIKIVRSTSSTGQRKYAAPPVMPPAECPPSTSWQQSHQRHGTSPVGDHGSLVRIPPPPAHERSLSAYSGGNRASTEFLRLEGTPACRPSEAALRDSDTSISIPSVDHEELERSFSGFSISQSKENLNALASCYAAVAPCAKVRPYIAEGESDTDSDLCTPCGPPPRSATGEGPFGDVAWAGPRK
KCNQ2 block: KCNQ2 (rat) channel inhibition; B-score at 10 µM; CHO-K1 KCNQ2, FluxOR thallium flux, 20 min; stronger effect = lower value; AID 2156; hit rate 1.1% among 310,000; O88943;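 active means fluorescence ratio B-score at most minus 3 library SDs, with starting brightness B-score within 2 library SDs, cut at about -5.5 in these data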
Hits are given with their value; - = inactive; . = no result shown. This is a sample that favours compounds with a hit; in the whole collection about 1.6% have one here.

SMILES | KCNQ2 pot | KCNQ2 block
CC1(C)CN2C(=S)N(c3ccccc3)C(c3ccccc3)N2C1 (centres undefined) | - | -5.57
Cn1c(N)c(C(=O)CSc2nc(N)cc(N)n2)c(=O)n(C)c1=O | - | -
CCN(CC)C(=S)NC(=O)c1ccc(OC)c(Br)c1 | - | -
Cc1cc(C(=O)CSc2n[nH]c(-c3ccccc3F)n2)c(C)n1Cc1cccs1 | - | -
CCC(CC)C(=O)Oc1c(Sc2ccccc2[N+](=O)[O-])c(C)nn1C(C)(C)C | - | -6
CCc1ccc(OCC(=O)NNC(=O)c2cc(S(=O)(=O)N(C)C)ccc2N2CCCC2)cc1 | - | -
C=CCN1C(=O)C(CC(=O)Nc2ccc(OCCC)cc2)N(CCCN2CCN(Cc3ccccc3)CC2)C1=S (centres undefined) | - | -6.8
Cc1ccc(-c2c(C(=O)N/N=C/C3CC=CCC3)nnn2-c2nonc2N)cc1 (centres undefined) | - | -
C=CCn1c(=O)c(C(=O)Nc2ccccc2C)c(O)c2ccccc21 | - | -6.1
O=C(CSc1ncnc2c1oc1ccccc12)c1cccs1 | - | -
C=CCOc1ccc(CNc2ccc3[nH]c(=O)[nH]c3c2)cc1 | - | -
O=C(CCC1CCCCC1)Nc1nncs1 | - | -
Cc1cc(OCC(=O)N2CCN(c3ccccn3)CC2)cc(C)c1Br | - | -6
O=C(CSc1nnnn1C1CCCC1)N1CCCc2ccccc21 | . | -
C[C@@]12C(=O)N(c3ccc(C(F)(F)F)cc3)C(=O)N1[C@@H]1c3ccccc3OC[C@@H]1[C@H]2c1ccccc1 | . | -
O=C(Oc1ccccc1)n1c(=S)oc2ccccc21 | - | -
O=C(CSc1ccc(F)cc1)NC12CC3CC(CC(C3)C1)C2 | . | -
Cc1ccc(C)c(NS(=O)(=O)c2ccc(-c3cnc(C4CC4)o3)cc2)c1 | - | -6.8
Cc1ccc(Cn2c(O)c(N=O)c3ccccc32)cc1 | - | -6.7
COC(=O)c1cn(CCOc2ccccc2)c2ccccc12 | . | -
CCC(Oc1ccccc1)C(=O)Nc1ccccc1N1CCCCC1 (centres undefined) | . | -
O=C(N/N=C/c1ccccc1)c1ccc(OCc2ccccc2)cc1 | - | -
Cc1ccc(Cl)cc1N1CCN(Cc2cc3c(cc2O)CCC3)CC1 | - | -6
Cc1nc2c(c(=O)n1CCC1=CCCCC1)c1nc3ccccc3nc1n2/N=C/c1ccccc1 | - | -5.7
CC(C)(C)N(Cc1ccccc1)C(=O)c1cc2ccccc2o1 | - | -5.9
SMILES | KCNQ2 pot | KCNQ2 block
CCCOc1ccc(C(=O)NNC(=S)NC(C)=O)cc1 | - | -
CCN(Cc1ccccc1)C(c1ccccn1)c1nnnn1C1CCCCC1 (centres undefined) | . | -
Clc1ccc(SCc2cc(-c3ccc(Cl)cc3)on2)cc1 | - | -7.5
O=C1CN(S(=O)(=O)c2ccc(Br)cc2)c2ccccc2N1 | . | -
Clc1cccc(CN2CCc3c([nH]c4ccccc34)C2)c1 | . | -
CC1CCCCN1C(=O)Cn1c(=O)oc2cc(S(=O)(=O)N3CCCC3)ccc21 (centres undefined) | . | -
Cc1ccc(C)c(NC(=O)Cc2coc3cc4c(cc23)CCC4)c1 | - | -
CCNc1nc(NCC)n2c(SC(C(=O)Nc3cc(C)ccc3C)c3ccccc3)nnc2n1 (centres undefined) | . | -
Fc1cccc(Cn2ccc(-c3ccc4c(c3)OCO4)n2)c1 | . | -
CCn1c(NCc2cc(Cl)ccc2O)nc2ccccc21 | - | -5.6
CCOc1c(C)cnc2c1c(=O)n(Cc1ccc(Cl)cc1)c(=O)n2C | - | -5.9
CCCN(/C=N/c1sc2c(c1C#N)CCCCC2)CCC | - | -7.9
CCC(C)NC(=O)COC(=O)c1oc2ccccc2c1CSc1ccc(Cl)cc1 (centres undefined) | - | -6.1
Cc1cc(C)n(-c2ccc(C(=O)NCc3ccc4c(c3)OCO4)cc2)n1 | - | -
O=C(Nc1cccc(OCC(=O)N2CCOCC2)c1)c1cccc([N+](=O)[O-])c1 | - | -
CCOC(=O)c1c(N2C(=O)Nc3ccccc3N2O)n[nH]c1-c1cccc(Cl)c1 | 10.2 | -
N#CC1=C(N)Oc2cc(N)ccc2C1c1ccccc1F (centres undefined) | - | -
N#CC(C(=O)NC1CC1)c1nc2ccccc2nc1N1CCCC1 (centres undefined) | . | -
Cc1ccc(S(=O)(=O)NCc2cccnc2)cc1C(=O)NC1CCCCC1 | - | -
CCc1c(C(=O)N/N=C/c2ccco2)nnn1-c1nonc1N | . | -
O=C(Nc1nc2ccc(Cl)cc2s1)C1CC1 | - | -
CCOC(=O)C1=NN(C(=O)c2ccccc2)C(O)(c2ccc(C)cc2)C1 (centres undefined) | - | -
c1ccc2c(Nc3nc(N4CCOCC4)c4ccccc4n3)cccc2c1 | - | -6.5
O=S(=O)(NC1c2cccc3cccc(c23)C1Sc1ncccn1)c1ccc(Cl)cc1 (centres undefined) | - | -6.31
COc1ccc(OCCCC(=O)Nc2cccc([N+](=O)[O-])c2C)cc1 | . | -
SMILES | KCNQ2 pot | KCNQ2 block
COc1ccccc1N1CCN(/N=C/c2ccc(Cl)c([N+](=O)[O-])c2)CC1 | - | -6.1
Cc1csc(NC(=O)c2cncc(Br)c2)n1 | - | -
C#CCN(C)Cc1ccccc1 | . | -
Nc1cccc2c1C(=O)N(CCOc1ccccc1F)C2=O | . | -
CC(Oc1ccc(Cl)cc1Cl)c1ccn[nH]1 (centres undefined) | - | -
Cc1ccc(C)c(NC(=O)CSc2nc(=O)n(CCN3CCOCC3)c3c2CCCC3)c1 | . | -
Cc1c(C)c2ccc(OCC(=O)N3CC[C@@]4(O)CCCC[C@H]4C3)c(C)c2oc1=O | - | -
CN(C)CCCNC(=O)C(=O)NCC(c1cccs1)S(=O)(=O)c1ccc(F)cc1 (centres undefined) | - | -
COc1ccc(-c2cc(C(F)(F)F)nc(N3CCN(Cc4ccccc4)CC3)n2)cc1OC | - | -5.6
O=C(NNC(=S)Nc1ccccc1C(F)(F)F)c1ccc(Br)o1 | - | -
O=C(CSc1ncn[nH]1)N1N=C2/C(=C/c3ccccc3)CCCC2C1c1ccccc1 (centres undefined) | - | -5.74
Cc1ccc(-c2nnn(CC(=O)N(CCN3CCOCC3)C(C(=O)NC(C)(C)C)c3ccc(C)o3)n2)cc1 (centres undefined) | - | -6
Cc1nc2ccc(NC(=O)Cc3c(F)cccc3Cl)cc2s1 | - | -
O=C(CSC1=NCCN1)Nc1ccccc1[N+](=O)[O-] | . | -
O=C(COC(=O)c1ccc(Sc2ccccc2)c([N+](=O)[O-])c1)NC1CCCc2ccccc21 (centres undefined) | - | -6.9
O=C(COc1ccc(Cl)cc1Cl)OCC(=O)N1CCCc2ccccc21 | - | -
COc1ccc(OC)c2c1sc(=NC(=O)C1COc3ccccc3O1)n2C (centres undefined) | . | -
S=C(NCc1ccc(Cl)cc1)NCc1ccccn1 | . | -
COc1cc(Cl)c(C)cc1NC(=O)COC(=O)c1cc[n+]([O-])cc1 | - | -
CCn1c(=O)c(=O)[nH]c2c(=O)oc3ccc(S(=O)(=O)Nc4ccccc4)cc3c21 | . | -
O=C(Oc1ccccc1)c1cccc2cccc(C(=O)Oc3ccccc3)c12 | - | -5.8
COc1ccccc1/C=C/C(=O)NC(=S)NCC1CCCO1 (centres undefined) | - | -7.08
